Results as given in PubChem BioAssay (NCI).
Compounds without any hit were thinned out: in the full panel of roughly 79,000, 15% have a hit. A number with no mark means an inactive call. Activity calls are given as the source filed them. Cut-off read from the data, not from the text of the source: active = growth inhibition above about 70%; inactive = the rest. *1 amine or outer side, *2 acyl side, *3 side chain or, on linkers, in order; H or OH if unused. Where a SMILES comes first, the peptide text is derived from it. Bridges are numbered along the chain shown (N, C = ends). [ ]: non-standard residue; d: D form. The star is where a group is joined. X16 = CC(C)C(C)C(C(=O)[*:2])N(C)[*:1]; Picolinoyl(3-OH) = O=C(c1ncccc1O)*; NMePhg = CN[CH](C(=O)O)c1ccccc1; Hyp = O=C(O)[CH]1C[CH](O)CN1; Sar = CNCC(=O)O

What was measured:
[1] = NCI Yeast Anticancer Drug Screen. Data for the rad50 strain (AID 155);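 note: 0% = growth of vehicle-only cultures of the same strain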; conditions: S. cerevisiae rad50 strain growth inhibition; at 50.0 µM; hits give high values
Outline: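 A DNA repair-deficient yeast mutant serves as the test organism; compound-induced growth inhibition is calculated against vehicle-treated cells.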

[2] = NCI Yeast Anticancer Drug Screen. Data for the mec2-1 strain (AID 157); conditions: S. cerevisiae mec2-1 strain, at 50.0 µM, hits give high values
Outline: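 Each compound was tested on mec2-1 yeast, a strain altered in DNA damage repair or cell cycle control. Growth inhibition is reported relative to vehicle.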

[3] = NCI Yeast Anticancer Drug Screen. Data for the sgs1 mgt1 strain (AID 161);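 note: 0% = growth of cultures given vehicle only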; conditions: S. cerevisiae sgs1 mgt1 strain, at 50.0 µM, hits give high values
Outline: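 Mutant yeast exposed to compound; growth scored against vehicle-only wells.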

[4] = NCI Yeast Anticancer Drug Screen. Data for the cln2 rad14 strain (AID 165);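 note: 0% = growth equal to vehicle treated cultures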; conditions: S. cerevisiae cln2 rad14 strain, at 50.0 µM, hits give high values
Outline: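 Test compounds were added to cln2 rad14 yeast cultures; inhibition of growth was then determined by comparison with vehicle treatment.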

[5] = NCI Yeast Anticancer Drug Screen. Data for the bub3 strain (AID 167); conditions: S. cerevisiae bub3 mutant strain, at 50.0 µM, hits give high values
Outline: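 Inhibition values come from growth of compound-treated mutant yeast normalised to vehicle-treated controls.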

[6] = NCI Yeast Anticancer Drug Screen. Data for the mlh1 rad18 strain (AID 175); conditions: S. cerevisiae mlh1 rad18 strain growth inhibition; at 50.0 µM; hits give high values
Outline: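 Inhibition values reflect reduced growth of mutant yeast versus vehicle-treated controls following compound exposure; the mutations affect DNA damage repair.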

SMILES | growth inhibition [1] | growth inhibition [2] | growth inhibition [3] | growth inhibition [4] [%] | growth inhibition [5] | growth inhibition [6]
O=[N+]([O-])c1ccc(N/N=C2/CC3=C2CCCCCCCCCC3)c([N+](=O)[O-])c1 | -6.35% | -4.95% | 11% | -14.2 | -2.15% | -13.4%
O=C(CCCCCCCCC(=O)NCC1(c2ccccc2)CCNCC1)NCC1(c2ccccc2)CCNCC1 | -27.5% | -23.6% | -15.2% | -3.25 | -23.9% | -11.2%
C/C(=N\NC(N)=O)c1ccc(Cl)c(-n2cccc2)c1 | 12.3% | 3.65% | 32.7% | 14.3 | 32.1% | 31.2%
CCCNS(=O)(=O)c1ccccc1C(=O)NC1CCCCC1 | 3.25% | -9.9% | 4.05% | 10.8 | -19.7% | 22.2%
O=C(O)CC1=C(c2ccccc2)C(O)(c2ccccc2)CC1=O (centres undefined) | 4.75% | 15.3% | 7.05% | -27.9 | 11.2% | -11.1%
O=C(OC[P+](c1ccccc1)(c1ccccc1)c1ccccc1)c1ccccc1 | 44% | 47.1% | 44.9% | 33.8 | 38.6% | 81.2% (active)
CCCc1cc(=O)[nH]c(=S)[nH]1 | 34.6% | -8.25% | 1.7% | 15.8 | 11.2% | 15.8%
CC(C)OC/N=C(/N)NC#N | -17.1% | 13.1% | -29.4% | 12.6 | -10.1% | -6.5%
O=c1ccc2ccc(O)cc2o1 | -1.45% | -6.7% | 0.9% | 2.05 | -4.65% | -11.8%
O=C(Nc1ccc(F)cc1)C(Br)C(Br)c1ccccc1 (centres undefined) | 91% (active) | 88.2% (active) | 93.9% (active) | 49 | 81.5% (active) | 95.5% (active)
O=C1N(c2ccccc2)C2(O)C(=O)c3ccccc3C2(O)N1c1ccccc1 (centres undefined) | -10% | -2.15% | 15.6% | 16.5 | 3.1% | -4.5%
c1ccc(-c2ccc(N=NN3CCCC3)cc2)cc1 | 0.75% | -5.6% | 14.3% | 6.4 | -6.15% | 8.1%
CC(C)CC1NC(=O)C(NC(=O)c2ncccc2O)C(C)OC(=O)C(c2ccccc2)N(C)C(=O)C(C)NC(=O)C(C(C)C(C)C)N(C)C(=O)CN(C)C(=O)C2CC(O)CN2C1=O (centres undefined) ({Picolinoyl(3-OH)}-TL[Hyp][Sar][X16]A[NMePhg]; ester 1-C; configuration not given here) | 15.8% | 3.65% | 19.1% | 3 | -10.9% | -2.35%
COc1ccc(N=Cc2ccc(N(CCC#N)S(=O)(=O)c3ccccc3)cc2)cc1 | 0.2% | -13.3% | 2.05% | 11.2 | 9.25% | -3.15%
CC1CCCC(CCO)CC1 (centres undefined) | 11.6% | 5.8% | 6.4% | 0.1 | 15.7% | 6.3%
CC(C)CCCC(C)C1CCC2C3CC=C4CCCCC4(C)C3CCC12C (centres undefined) | -22.4% | -4.25% | -3.85% | -5.45 | -5.05% | -23.6%
COc1ccc2nc3cc(Cl)ccc3c(NCCCNCCCNc3c4ccc(Cl)cc4nc4ccc(OC)cc34)c2c1 | -10.3% | -16.5% | -9.1% | 3.5 | -6% | -23.1%
Cc1cccc(C(C)C)c1NC(=O)C(=O)CC(=O)c1sc(Nc2ccccc2Cl)nc1C | -40% | -8.5% | -0.45% | -14.6 | -30.1% | 1.15%
CC1CNC(=S)SSC(=S)N1 (centres undefined) | 35.8% | 26.5% | 20.9% | 32.7 | 14.1% | 27.7%
Cc1nc(-c2cccnc2)sc1C(=O)/C=C/c1cccc([N+](=O)[O-])c1 | 27.1% | 10.6% | 23.9% | 32.2 | 5.6% | 38.9%

SMILES | growth inhibition [1] | growth inhibition [2] | growth inhibition [3] | growth inhibition [4] [%] | growth inhibition [5] | growth inhibition [6]
CN(C)CCNC(=O)Cn1cc([N+](=O)[O-])c(=O)c2ccccc21 | -12.9% | -13.1% | -8.8% | 18.9 | -7.2% | -31.1%
CC(=O)C1(C)SC(N(c2ccccc2)c2ccccc2)=NC1=O (centres undefined) | -1.2% | -4.4% | -4.05% | 2.4 | 9.05% | -0.6%
BrC1CCC(Br)C(Br)CCC1Br (centres undefined) | 46.5% | 54.9% | 55.1% | 31.8 | 60% | 70.4% (active)
COc1ccc(CC(=O)NCCc2ccc(OC)c(OC)c2)cc1Br | 12.2% | -4.85% | -3.8% | 8.35 | 8.8% | 2.6%
COc1ccc(/C(N=Nc2ccccc2)=N/N=C(N)N)cc1 | 24.3% | 6.35% | 12.1% | -2.6 | 36.9% | 8.2%
COc1cc(-c2cc(=O)c3cc4c(cc3[nH]2)OCO4)cc(OC)c1O | -19.9% | -14.1% | -4.5% | 13.4 | -12.3% | -9.85%
COc1cccc(CN2C(=O)NC(C)(C)C2O)c1 (centres undefined) | -12.2% | 28.4% | 10.3% | -5.75 | 11.6% | 10.2%
CCN(CC)CC[n+]1ccc2c(C)c3[nH]c4ccccc4c3c(C)c2c1 | 37.8% | -2.65% | -4.1% | 3.3 | 31.3% | 15.9%
O=C(CCC(=O)Nc1ccc(Cl)c(Cl)c1)CC(=O)c1ccc(F)cc1 | -17.4% | -9.4% | 14.4% | 4.3 | 19.1% | -1.65%
CC(C)(c1ccc([N+](=O)[O-])cc1)c1ccc(N)c([N+](=O)[O-])c1 | 0.65% | -9.65% | -10.6% | 0.1 | -9.1% | -13.1%
O=C1CCC2(CC1)Cc1ccccc1C2O (centres undefined) | -8.75% | -8.45% | 18% | 29.4 | -9.35% | -5.5%
[O-]/[N+](=C\c1ccc(Cl)cc1)c1ccccc1 | -11.2% | -14.1% | -21.1% | -8.85 | -18.9% | -7%
O=c1cc(-c2ccccc2)c2ccc(O)cc2o1 | -11.8% | 1.45% | 20.4% | 3 | 2% | -1.2%
CCCCC(C)C(C)O (centres undefined) | -28.5% | -62.1% | -24.6% | 11.2 | -33.9% | -0.8%
CCOC(=O)C1=CN(Cc2ccccc2)C2ON=C(c3ccc(Cl)cc3)C2C1 (centres undefined) | 0.05% | 2.3% | -11.8% | -2.35 | -0.75% | -0.6%
CCC(O)C(=O)O (centres undefined) | -28.6% | -26.8% | -20.9% | -11.2 | -9.9% | -27.4%
O=C1/C(=C/c2ccc(O)cc2)CCC/C1=C\c1ccc(O)cc1 | 3.9% | 1.85% | 5.2% | 23.1 | -7.05% | 1.45%
OCC(O)C(O)C(O)c1nn(-c2ccc(Cl)cc2)c2nc3cc(Cl)c(Cl)cc3nc12 (centres undefined) | 1.85% | -28.6% | -33.9% | 15.4 | 4.4% | 0.85%
CCOC(=O)Cc1csc2[n+]1C(=O)/C(=C/c1cccc(OC)c1O)S2 | 45.1% | 9.8% | 53.4% | -10.2 | 13.3% | 38.2%
